According to PubChem BioAssay AID720648 (The Scripps Research Institute Molecular Screening Center, 2013):
The campaign covered roughly 370,000 compounds. About 3,100 (0.84%) were called active.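 Rule for the calls: active = inhibition above the mean of compounds lying between control limits plus 3 SD, set per campaign (cut at about 8.5% in these data); inactive = the rest.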 Shown is part of a subset that was picked to be rich in actives.

These compounds were tested against Disintegrin and metalloproteinase domain-containing protein 17 (Homo sapiens) (UniProt P78536) (assay: inhibition of ADAM17 peptide cleavage – biochemical, QFRET, primary screen (AID 720648;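 note: 0% = DMSO-only wells as the low control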)). Settings: recombinant ADAM17, EDANS/DABCYL FRET peptide cleavage; at 6.95 µM; active compounds read high.
Chain of Disintegrin and metalloproteinase domain-containing protein 17 (Homo sapiens) (P78536 215-824 limits assumed): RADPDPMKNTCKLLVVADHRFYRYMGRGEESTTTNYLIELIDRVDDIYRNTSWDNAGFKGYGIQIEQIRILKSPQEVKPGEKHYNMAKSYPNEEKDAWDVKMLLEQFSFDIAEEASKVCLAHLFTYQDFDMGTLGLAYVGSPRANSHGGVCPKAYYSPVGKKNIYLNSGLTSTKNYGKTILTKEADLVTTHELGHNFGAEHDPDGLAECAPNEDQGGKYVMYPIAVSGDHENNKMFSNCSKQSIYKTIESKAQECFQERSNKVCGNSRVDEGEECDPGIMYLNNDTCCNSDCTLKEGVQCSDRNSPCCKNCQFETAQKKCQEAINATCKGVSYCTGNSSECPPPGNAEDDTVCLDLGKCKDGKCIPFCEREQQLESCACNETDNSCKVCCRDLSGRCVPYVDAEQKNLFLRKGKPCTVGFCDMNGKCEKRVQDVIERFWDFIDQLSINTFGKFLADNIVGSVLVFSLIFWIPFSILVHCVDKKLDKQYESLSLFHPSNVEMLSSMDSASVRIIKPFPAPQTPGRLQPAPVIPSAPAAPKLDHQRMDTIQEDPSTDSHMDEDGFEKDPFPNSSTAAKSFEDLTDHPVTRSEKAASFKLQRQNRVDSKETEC

inhibition, active:
CN(C(=O)c1cccc(NC(=O)Cc2cccc([N+](=O)[O-])c2)c1)C1CCCCC1 10.3%
COc1ccc(CCN(C(=O)COc2ccccc2)c2nc(-c3ccccc3)cs2)cc1OC 9.24%
C=CCC[C@@H](Cc1ccc(F)cc1)C(=O)O[C@H](CNC(=O)[C@H](CC=C)CC(=O)N(CCO)Cc1ccccc1)c1ccccc1 13.4%
COC(C(=O)Nc1ccc(S(=O)(=O)Nc2ccc(C)c(C)c2)cc1)c1ccccc1 (configuration not stated) 9.01%
O=C(CSCc1ccc(Br)cc1)Nc1ccc(S(=O)(=O)N2CCCCCC2)cc1 12.9%
Cc1cc(C)cc(NS(=O)(=O)c2ccc(Oc3ncc(C(F)(F)F)cc3Cl)cc2)c1 10.8%
C=CC(COCc1ccccc1)N(CC(=O)OC)S(=O)(=O)c1cc(Br)ccc1OC (configuration not stated) 9.3%
COc1cccc(CNc2nc(C(F)(F)F)nc3ccccc23)c1 10.3%
Cc1nnc(SCC(=O)Nn2cnnc2)s1 8.83%
NS(=O)(=O)c1ccc(NC(=O)COC(=O)C2(c3ccc(F)cc3)CCCC2)cc1 10.8%
O=C1/C(=C\c2ccsc2)NC(=S)N1c1ccccc1 9.7%
CCCN(CC(=O)NC(=O)NC1CCCCC1)CC(=O)Nc1cc(Cl)ccc1Cl 9.13%

inhibition, inactive:
Cc1cc(=O)[nH]c(SCC(=O)Nc2ccc(F)cc2F)n1 6.65%
CCOC(=O)C1(Cc2ccccc2)CCN(Cc2cn(C(C)=O)c3ccccc23)CC1 -0.16%
CCOc1ccc(Oc2c(Cl)cnn(-c3ccc(C)cc3)c2=O)cc1 -4.44%
O=C(NCCc1c[nH]c2ccccc12)OCc1cn(-c2c(F)cccc2F)nn1 -1.78%
COc1ccc(C(CNC(=O)c2ccc(S(=O)(=O)Nc3ccccc3C)cc2)N2CCOCC2)cc1 (configuration not stated) -1.54%
COc1cccc(/C=C2\CC3(OC(C)=O)CCCN2C3)c1 (configuration not stated) 3.86%
CCCOc1ccc(Oc2c(Cl)cnn(Cc3cccc4ccccc34)c2=O)cc1 -6.8%
CCCCOCCCNC(=O)C[C@H]1C[C@@]2(C(=O)OC)C(=C[C@H](C(C)(C)C)O[C@@H]2C)N(CCc2ccc(OC)c(OC)c2)C1=O 4.52%
CCC(CO)Nc1cccc2c1S(=O)(=O)N(Cc1cn(Cc3ccccc3C(F)(F)F)nn1)Cc1ccccc1O2 (configuration not stated) -3.41%
COC(=O)[C@]12C[C@H](CC(=O)NCC34CC5CC(CC(C5)C3)C4)C(=O)N(Cc3ccc(Cl)cc3Cl)C1=C[C@H](COCc1ccccc1)O[C@@H]2C -3.09%
CCN1C(=O)C(=O)N(CC(=O)Nc2cc(C)ccc2C)C1=O -0.07%
COc1ccc(CCNc2cc(N3CCN(C(=O)c4ccccc4OC)CC3)ccc2[N+](=O)[O-])cc1OC -5.46%
CC1=CC(C)(C)NC(=S)N1c1ccccc1 -5.69%
CCC(Oc1ccccc1C)C(=O)Nc1ccc(S(=O)(=O)Nc2cc(C)on2)cc1 (configuration not stated) -4.21%
COc1ccc(Cl)cc1C=CC=NNC(=O)c1ccncc1 -4.19%
COC(C(=O)NCc1ccccc1C)c1ccccc1 (configuration not stated) -5.21%
COc1cccc(N(C)C(=O)[C@@H](C)[C@@H](O)c2ccc3ccccc3c2)c1 -0.07%
O=C(CSc1nnc(-c2ccccc2)n1Cc1ccco1)Nc1ccccc1-c1ccccc1 3.73%
O=C(c1c[nH]c2ccccc12)N1CCC(Oc2cccnc2)CC1 1.77%
CCN1C(=O)[C@H]2[C@@H](c3ccc(-c4ccc(OC)cc4)cc3)N[C@@](Cc3ccccc3)(C(=O)OC)[C@H]2C1=O -1.71%
COC(=O)[C@@]12CCCCC=C1N(CCc1ccc(Cl)cc1)C(=O)[C@H]2CC(=O)NCc1ccc(OC)c(OC)c1 -0.2%
CCCCCCN1C[C@@H](O)[C@H](n2cc(COC(=O)c3ccccc3)nn2)C[C@@H]1c1ccc(Cl)cc1 -1.65%
O=C(CC(=O)N/N=C\c1cccc(Cl)c1Cl)NCc1ccccc1 -1.85%
CCC(C)(C)NC(=O)C(c1cccn1C)N(Cc1ccc(C)cc1)C(=O)Cn1nnc2ccccc21 (configuration not stated) 0.71%
COC(=O)[C@]12C[C@H](CC(=O)NCCCN3CCCC3=O)C(=O)N(CCc3ccc(OC)c(OC)c3)C1=C[C@H](COCc1ccccc1)O[C@@H]2C -6.14%
C[C@H]1[C@H](NC(=O)c2cccc(N(C)C)c2)CC[C@@]23CCCN2C(=O)CCC[C@@H]13 -31.1%
COC(=O)[C@]1(C#N)CC(=O)N(CC2CCCCC2)[C@@H]1c1ccccc1 4.54%
COc1ccc(OC)c(-c2c(=O)n(OCc3ccccc3Br)c3ccccc3[n+]2[O-])c1 0.86%
COC(=O)[C@H](C(C)C)N(CCc1cn(Cc2ccccc2)nn1)S(=O)(=O)c1ccc(F)cc1Br -0.43%
N#CCC[C@H]1CC[C@]2(CCCN(Cc3ccc(Cl)cc3)C2)O1 -4.85%
O=C(CSc1nnc(COc2ccccc2)n1-c1ccc(Cl)cc1)Nc1ccc2c(c1)OCO2 1.36%
COc1ccc(C(=O)C2CCCN(C(=O)c3cnsn3)C2)c(C)c1 (configuration not stated) -4.24%
O=C(CSc1nnc(SCc2ccc(Cl)cc2)s1)N/N=C/c1ccccc1Cl 0.99%
CC(=O)N1CCc2cc(S(=O)(=O)NCCC(=O)N3CCCC3)ccc21 -3.27%
COC(=O)C[C@@H]1CC[C@@H]2[C@@H](COc3ccc(NC(=O)Nc4ccc(F)c(F)c4)cc3C(=O)N2C)O1 1.31%
O=S(=O)(Nc1ccc(Oc2ncccn2)c(Cl)c1)c1ccc(F)cc1 -3.11%
O=C(OCC(=O)N1CCN(C(=O)c2ccco2)CC1)c1cccc(O)c1 -3.62%
COc1ccc(OCC(=O)OCC(=O)Nc2ccc(S(=O)(=O)N3CCCCC3)cc2)cc1 -0.04%
CCCCNC(=O)C[C@@H]1C(=O)N(CCc2ccc(Cl)cc2)C2=CCCC[C@]21C(=O)OCC -1.53%
O=C(C(=O)N1CCC(CNS(=O)(=O)Cc2ccccc2)CC1)c1cc2ccccc2o1 -3.01%
CN(C(=O)c1cccc(NC(=O)Cc2ccc([N+](=O)[O-])cc2)c1)C1CCC1 3.46%
COc1cccc(CNC(=O)C2CCCN(c3nc4ccccc4o3)C2)c1OC (configuration not stated) 1.62%
C=CCN1C(C(=O)OC)CN(Cc2cn(Cc3ccccc3)nn2)CCS1(=O)=O (configuration not stated) 1.41%
C=CCN(Cc1ccc2c(c1)OCO2)C(C#CC1CC1)C(C)(C)C (configuration not stated) -5.97%
CC1Cc2ccccc2N1C(=O)CSc1nc2ccccc2o1 (configuration not stated) 2.14%
